Source: PubChem BioAssay
Only some compounds are listed: those with a hit (about 7.6% of all), similar ones and a draw of the others.
NS3h inh CB – HCV NS3 helicase inhibitors, primary screen, biochemical, fluorescence polarization, ChemBridge library; Hepatitis C virus NS3 helicase; NS3h Cy5-dT15 DNA binding; inhibition, % at 100 µM; 16,000 tested, 1.6% active;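 active = inhibition above the average over every tested compound plus 3 SD, cut at about 40% in these data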
Cy5 interf NS3h – Cy5 fluorescence quenchers or enhancers, artefact control for HCV NS3 helicase inhibitor project, biochemical, ChemBridge library, Cy5 readout; Cy5-dT15 DNA with NS3h, fluorescence interference; actives lie on both sides; signal over control mean, under 1 quenches; fluorescence interference ratio at 100 µM; 16,000 tested, 6% active; AID 720488, 2013;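 active = compound fluorescence over control fluorescence at most 0.8, a quencher, or at least a set upper limit, an enhancer; inactive = ratio between 0.8 and the set upper limit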
NS3h confirm – HCV NS3 helicase inhibitors, retest, confirmation, biochemical, fluorescence polarization, ChemBridge library | AID 720485, 2013 | shares compounds with NS3h inh CB | NS3h binding to Cy5-dT15 DNA | inhibition, % at 100 µM | 240 tested, 20% active;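 active = percent inhibition of 50% or more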
SSB FP counter – E. coli SSB-DNA binding inhibitors, counter-screen for HCV NS3 helicase inhibitor project, biochemical, fluorescence polarization, selected ChemBridge compounds | shares compounds with NS3h inh CB | E. coli SSB binding Cy5-dT15 | inhibition, % at 100 µM | 240 tested, 40% active | AID 720486, 2013;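 active = inhibition of at least 50%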;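 also: displacers lower Cy5 polarization so higher inhibition means more SSB displaced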
Target sequence (P0AGE0 whole entry, looked up): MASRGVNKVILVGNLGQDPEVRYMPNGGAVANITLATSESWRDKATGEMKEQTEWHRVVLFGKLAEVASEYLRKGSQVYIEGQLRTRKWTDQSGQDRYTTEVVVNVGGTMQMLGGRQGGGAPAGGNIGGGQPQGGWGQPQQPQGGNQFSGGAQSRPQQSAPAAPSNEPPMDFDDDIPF
Cy5 SSB fluor CB – Cy5 fluorescence interference with SSB-bound oligo, artefact control for HCV NS3 helicase inhibitor project, biochemical, E. coli SSB, selected ChemBridge compounds; 240 tested, 8% active; AID 720487, 2013; shares compounds with NS3h inh CB; fluorescence interference ratio at 100 µM; Cy5-dT15/E. coli SSB fluorescence interference; actives lie on both sides;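 active = fluorescence interference ratio at or above 1.2, signal boosting, or at or below 0.8, signal quenching; inactive = ratio between 0.8 and 1.2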;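 also: ratio of compound well signal to mean negative control signal so 1 means no effect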
Cy5 fluor confirm – Cy5-DNA-NS3h complex fluorescence interference, confirmation, artefact control for HCV NS3 helicase inhibitor project, biochemical, ChemBridge library | fluorescence interference ratio at 100 µM, hits read low | Cy5-dT15 DNA/NS3h fluorescence interference counterscreen | 240 tested, 44% active | AID 720489, 2013 | shares compounds with NS3h inh CB;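 active = fluorescence interference ratio at or below 0.8 quencher or at or above a set limitenhancer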;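 also: ratio of compound fluorescence to mean of negative controls so 1 means no interference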
* = called active by the depositor; x = not tested or not shown.

SMILES	NS3h inh CB	Cy5 interf NS3h	NS3h confirm	SSB FP counter	Cy5 SSB fluor CB	Cy5 fluor confirm
CCSC1=C(C#N)C(c2ccc(O)cc2)C(C(=O)Nc2ccccc2)=C(C)N1 (stereo not drawn)	6	0.93	x	x	x	x
C/C(=N\N=C1/c2ccccc2C(=O)C1C(=O)C(c1ccccc1)c1ccccc1)c1cccs1 (stereo not drawn)	4	0.68*	x	x	x	x
O=P(CO)(c1ccccc1)c1ccccc1	1	0.97	x	x	x	x
c1ccc(-c2cn(-c3ccccc3)nc2-c2ccccc2)cc1	14	0.93	x	x	x	x
O=C(Nc1ccc(Cl)c(Cl)c1)C1CC(=O)N(c2cccc([N+](=O)[O-])c2)C1 (stereo not drawn)	39	1.1	0	14	0.97	0.94
O=C(CN(c1ccc(F)cc1)S(=O)(=O)c1ccccc1)NCCc1ccccc1	13	1.1	x	x	x	x
CCOc1ccc2nc(N=C3NC(=O)/C(=C/C(=O)OC)N3)nc(C)c2c1	-10	1	x	x	x	x
O=[N+]([O-])c1cccc(NC(=NS(=O)(=O)c2ccc(Cl)cc2)c2ccccc2)c1	7	0.97	x	x	x	x
CCCOc1ccc2ccc(=O)oc2c1	2	1.1	x	x	x	x
CC(=O)CC(=O)Nc1ccc(Cl)c(Cl)c1	3	1	x	x	x	x
COC(=O)c1cccc(NC(=O)c2ccc(C)cc2)c1	4	0.95	x	x	x	x
O=C(/C=C/c1ccco1)Nc1ccc(O)cc1C(=O)O	61*	1	39	93*	0.91	1
COc1cc(/C=C2/SC(=S)NC2=O)ccc1OC(=O)c1ccccc1Br	42*	1.1	8	2	1	0.78*
CC(C)N=C1NS(=O)(=O)c2cc([N+](=O)[O-])ccc21	-4	1	x	x	x	x
O=C(O)C1Nc2c(Cl)cc(Cl)cc2C2C=CCC12 (stereo not drawn)	97*	0.87	57*	104*	0.9	0.75*
O=C(COc1ccccc1)NCc1ccccn1	4	1	x	x	x	x
CC(=C=CC(C)(C)C1OCC(C)(C)CO1)CCC=C(C)C	-3	0.83	x	x	x	x
O=C1NC(=S)N(c2ccccc2)C(=O)/C1=C/c1ccc(-c2cccc(C(=O)O)c2)o1	83*	1	26	82*	0.84	0.79*
COC(=O)c1cc2nc(-c3ccc(Br)cc3)cc(C(F)(F)F)n2n1	5	0.99	x	x	x	x
COc1cc(OC)c(NC(=O)COc2ccc(F)cc2)cc1Cl	6	0.93	x	x	x	x
O=C1NC(=O)N(c2ccccc2)C(=O)/C1=C/c1ccc(N2CCOCC2)o1	0	1.1	x	x	x	x
Cc1ccc(OCCOc2ccc(Cl)cc2/C=C2/SC(=S)N(C)C2=O)cc1	46*	0.91	1	10	1.1	0.8*
O=C1/C(=C\c2ccc(-c3cccc(Cl)c3)o2)SC(=S)N1CCS(=O)(=O)O	84*	0.84	46	98*	0.82	0.88
CCc1ccccc1NC(=O)c1c(NC(=O)c2cccs2)sc2c1CCCCC2	7	1.1	x	x	x	x
COc1cc(/C=C2/SC(=S)N(C)C2=O)cc(Cl)c1OCCOc1ccc(C)cc1	5	1.2	x	x	x	x
SMILES	NS3h inh CB	Cy5 interf NS3h	NS3h confirm	SSB FP counter	Cy5 SSB fluor CB	Cy5 fluor confirm
CC(NC(=O)c1ccccc1Cl)c1ccccc1 (stereo not drawn)	-2	1.1	x	x	x	x
COc1ccc(OC)c(NC(=O)COc2ccc(Br)cc2C)c1	-4	1	x	x	x	x
CCOC(=O)c1ccc(NS(=O)(=O)c2ccc(C)c([N+](=O)[O-])c2)cc1	7	0.95	x	x	x	x
O=C1NC(=Nc2ccc(O)cc2)S/C1=C/C(Cl)=C/c1ccc([N+](=O)[O-])cc1	7	1.1	x	x	x	x
O=C(CCCN1C(=O)/C(=C\c2cccs2)SC1=S)Nc1ccccc1O	8	0.97	x	x	x	x
CCOC(=O)c1ccccc1NC(=O)Cc1cccs1	-2	1	x	x	x	x
CCN(CC)CCNC(=O)c1ccc(NC(=S)NC(=O)c2cccnc2)cc1	63*	0.72*	41	36	0.77*	0.81
O=C1NC(=O)N(c2ccccc2)C(=O)/C1=C\c1ccc(-c2cccc(C(=O)O)c2)o1	51*	0.98	38	53*	0.92	0.92
CC1=C(C#N)c2nc(N)c(C#N)c(C)c2/C1=C\c1ccc(I)o1	2	1.1	x	x	x	x
O=C(NC(O)C(Cl)(Cl)Cl)c1ccc([N+](=O)[O-])cc1 (stereo not drawn)	39	1	-2	5	1	0.78*
CCCS(=O)(=O)c1c(S(=O)(=O)CCC)c2ccccn2c1C(=O)c1ccc([N+](=O)[O-])cc1	13	1.1	x	x	x	x
O=C(Nc1ccc(NC(=O)c2ccc3ccccc3c2)cc1)c1ccccc1	6	1	x	x	x	x
Cc1ccc(C)n1-c1cc(C(=O)O)ccc1O	96*	1.4*	85*	104*	0.94	1
COc1cc(C=C2C(=O)NC(=O)NC2=O)cc(I)c1OCc1ccc([N+](=O)[O-])cc1	54*	0.48*	16	31	0.91	0.59*
CCOc1ccc2nc(NC(=O)CCC(=O)O)sc2c1	2	1	x	x	x	x
Cc1cc(C)cc(NC(=O)c2ccco2)c1	2	0.98	x	x	x	x
Cc1c(NC(=O)c2cc3n(n2)C(C(F)(F)F)CC(c2ccc(Cl)c(Cl)c2)N3)c(=O)n(-c2ccccc2)n1C (stereo not drawn)	9	0.96	x	x	x	x
CN1C(=O)NC(=O)/C(=C\c2ccc(Cl)cc2Cl)C1=O	74*	0.94	12	9	1	1
O=C(COc1ccccc1)Nc1ccc([N+](=O)[O-])cc1	5	1.1	x	x	x	x
C=CCN1C(=O)/C(=C\c2ccc(OCCOc3cccc(OC)c3)cc2)SC1=S	6	1	x	x	x	x
O=C1C2C3C=CC(C3)C2C(=O)N1/N=C\c1ccc(-c2ccc(Cl)c([N+](=O)[O-])c2)o1 (stereo not drawn)	14	0.86	x	x	x	x
C=CCN1C(=O)/C(=C2\SC(=S)N(Cc3ccco3)C2=O)c2ccccc21	17	0.98	x	x	x	x
CN(C)c1ccc(C(=O)N2CCN(c3ccccc3)CC2)cc1	-3	0.96	x	x	x	x
N#C/C(=C/c1ccc(-c2ccc(C(=O)O)c(Cl)c2)o1)C(=O)Nc1ccccc1	16	0.98	x	x	x	x
FC1(F)C2C3OC(C4C5C=CC(O5)C34)C2C1(F)F (stereo not drawn)	-4	1	x	x	x	x
CN(C)c1ccc(NC(=O)N2CCOCC2)cc1	157*	2.1*	55*	82*	1.1	0.95
CCOC(=O)c1c(NC(=O)/C=C/c2ccc(C)o2)sc(C)c1C	61*	0.99	2	3	0.97	0.74*
CCc1cc(C)cc(OCCn2cc(C=C3C(=O)NC(=S)NC3=O)c3ccccc32)c1	-11	1	x	x	x	x
O=C(/C=C/c1ccc(-c2cc(Cl)ccc2Cl)o1)c1cccs1	12	1.1	x	x	x	x
